A selection: hits, their analogues and other compounds. The true share with any hit is near 2.3%.
M1 ag parental: nonselective activator or artifact in parental CHO-K1 cells. activation, % at 3 µM. actives 0.48% (n = 360,000). Fluo-8 calcium fluorescence; scaled to maximal ATP response, vehicle zero. AID 602248; in the data active means activation above about 15%;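 further: untransfected CHO-K1 host cells lacking M1 receptor as counterscreen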
CHRM1 agonist: activates human CHRM1 receptor | actives 0.33% (n = 360,000) | CHO-K1 hM1, Fluo-8 calcium fluorescence, agonist mode; 0% DMSO, 100% acetylcholine EC100 | P11229 | activation, % at 3 µM;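 active means activation above the run's mean compound activation plus 3 SD, cut at about 16% in these data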;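 further: peak over basal fluorescence ratio within a 140 s kinetic read after compound addition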
Target sequence (P11229 whole entry, looked up): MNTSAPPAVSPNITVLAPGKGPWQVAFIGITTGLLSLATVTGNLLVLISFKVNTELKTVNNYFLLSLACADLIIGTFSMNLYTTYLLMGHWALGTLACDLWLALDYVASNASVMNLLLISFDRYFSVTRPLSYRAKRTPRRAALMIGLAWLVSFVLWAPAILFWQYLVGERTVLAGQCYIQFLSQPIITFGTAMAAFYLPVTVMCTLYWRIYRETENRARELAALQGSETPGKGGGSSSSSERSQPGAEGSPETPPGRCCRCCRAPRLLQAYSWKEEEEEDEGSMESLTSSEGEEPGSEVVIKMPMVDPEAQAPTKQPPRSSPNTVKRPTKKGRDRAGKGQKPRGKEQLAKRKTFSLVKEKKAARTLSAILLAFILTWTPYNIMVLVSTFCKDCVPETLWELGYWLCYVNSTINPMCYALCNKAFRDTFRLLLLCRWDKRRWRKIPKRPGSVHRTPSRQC
M1 PAM: potentiates human M1 receptor response to acetylcholine; P11229; CHO-K1 hM1, Fluo-8 calcium fluorescence, ACh EC20; 0% = ACh EC20, 100% = maximal ACh; activation, % at 3 µM; actives 0.088% (n = 360,000); in the data active means activation above about 19%, passing the limit was not always enough
M1 PAM parental: counter-screen for M1 PAMs: effect in parental CHO-K1 cells. ATP EC20, Fluo-8 calcium fluorescence; 0% at ATP EC20, 100% at ATP max. activation, % at 3 µM. actives 0.02% (n = 360,000);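 active means activation above the run cutoff, the mean activation of all test compounds plus 3 SD, cut at about 40% in these data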;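 further: peak over basal fluorescence ratio in a 140 s read after ATP addition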
CHO-K1 Ca antag: counter-screen for M1 antagonists: effect in parental CHO-K1 cells; ATP-induced calcium, Fluo-8 fluorescence; inhibition, % at 3 µM; actives 0.6% (n = 360,000);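 active means inhibition above a per-plate cutoff, the plate's mean sample inhibition plus 3 SD, cut at about 24% in these data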
CHRM1 antagonist: blocks human M1 muscarinic receptor; AID 588852; actives 1.3% (n = 360,000); CHO-K1 hM1, Fluo-8 calcium fluorescence, ACh EC80 antagonist; inhibition, % at 3 µM; P11229;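 active means percent inhibition above its own plate's cutoff, namely the mean of that plate's compound wells plus 3 SD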;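 further: peak over basal fluorescence ratio during 140 s after agonist addition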
Hits are given with their value; – = inactive; · = no result shown.

SMILES | M1 ag parental | CHRM1 agonist | M1 PAM | M1 PAM parental | CHO-K1 Ca antag | CHRM1 antagonist
CCN1C(=O)C(=O)N(CC(=O)c2[nH]c(C)c(C(C)=O)c2C)C1=O | – | – | – | – | – | –
CCN(CC)C1=C(Cl)C(=O)C(Cl)C12OCCO2 (stereo not given) | – | – | – | – | – | –
CCOc1ccc(/C=N/Nc2ccc(C(F)(F)F)cc2[N+](=O)[O-])cc1O | 17.7 | – | – | – | – | –
COc1cccc(C(=O)Nc2cc(C)ccc2NC(=O)COc2ccccc2)c1 | – | – | – | – | – | 48
CNc1nc(-c2ccccc2)c2sccc2n1 | – | – | – | – | – | –
Cc1cc(F)ccc1-c1cc(C(=O)NCc2ccc(C(F)(F)F)cc2)[nH]n1 | 16 | 32 | – | – | – | –
COc1ccccc1N(CC(=O)NC1CCCCC1)C(=O)CCC(=O)Nc1nccs1 | – | – | – | – | – | –
COc1ccc(Nc2nnc(SCC(=O)/C=C3/N(C)c4ccccc4C3(C)C)s2)cc1 | – | – | – | – | – | –
COc1cccc(C(=O)C[n+]2ccccc2/C=N/O)c1 | – | – | – | – | – | 27
COc1nc(N)nc2nc[nH]c12 | – | – | – | – | – | –
C(=C\c1ccccc1)/CN1CCN(C(c2cccc3ccccc23)c2nnnn2C2CCCC2)CC1 (stereo not given) | – | – | – | – | – | 95
COC(=O)c1ccc(N2CCOCC2)c(NC(=O)Nc2cccc(OC)c2)c1 | – | – | – | – | – | –
Cc1noc(C(=O)Nc2ccc(F)c(Cl)c2)c1Cl | – | – | – | – | – | 83
CCCc1ccc(OCC(=O)Nc2cc(S(=O)(=O)CC)ccc2O)cc1 | 16 | – | – | – | – | –
CNC(=O)C[C@H]1C(=O)N(CCc2ccccc2)C[C@@H]1C | – | – | – | – | – | –
CCCCn1c2ccccc2c2nnc(SCCN3CCCCC3)nc21 | – | – | – | – | – | 55
CC1Cc2nc(SCC(=O)c3ccccc3)n(Cc3ccccc3)c(=O)c2S1 (stereo not given) | – | – | – | – | – | –
COc1ccc(/C=N/NC(=O)c2nc(-c3ccccc3)cc(-c3ccccc3)n2)cc1 | – | – | – | – | – | –
COc1ccc(NC(=O)N[C@@H](Cc2ccccc2)C(=O)NN)cc1 | – | – | – | – | – | –
COc1ccc(C(=O)NNC(=S)NC(=O)C(C)(C)C)cc1 | 86 | 77 | – | – | – | –
Nc1nc2ccc(Cl)cc2cc1C(=O)NCc1ccc(Oc2ccccc2)cc1 | – | · | · | – | 28 | ·
COc1cccc2sc(Nc3nnc(-c4ccccc4Cl)o3)nc12 | – | – | – | – | 29.4 | –
CCN(c1ccc(NS(=O)(=O)c2cc(Cl)ccc2Cl)cc1)C(C)C | – | – | – | – | – | 75.5
OC(CNCCc1ccc(C(F)(F)F)cc1)COC(c1ccccc1)c1ccccc1 (stereo not given) | – | – | – | – | – | 76
Cc1cccc(NC(=O)CCc2nnc3ccc(N4CCC(C)CC4)nn23)n1 | – | – | – | – | – | –
SMILES | M1 ag parental | CHRM1 agonist | M1 PAM | M1 PAM parental | CHO-K1 Ca antag | CHRM1 antagonist
CCCCN(C(=O)CSc1nnc(-c2ccc(OC)cc2)n1C(C)C)c1c(N)n(Cc2ccccc2)c(=O)[nH]c1=O | – | – | – | – | – | –
COc1cccc(C(=O)NCCS(=O)(=O)NCc2ccco2)c1 | – | – | – | – | 37 | –
CC1=Nc2ccccc2/C1=C/c1sc(=N)n(-c2nccs2)c1O | – | – | – | – | 25 | 34
CCCOc1ccc(C(O)(CCC)CCN2CCCCC2)cc1 (stereo not given) | – | – | – | – | – | 66
O=C(Nc1ccc2c(c1)OCCO2)C(c1cc2ccccc2o1)N1CCN(C/C=C/c2ccccc2)CC1 (stereo not given) | – | – | – | 46 | – | 36
Cc1cc(C)n2nc(CC(=O)NCc3ccc(F)cc3)nc2n1 | – | – | – | – | – | –
CCC(C)NC(=O)Cn1cc(S(=O)(=O)N2CCN(c3ccccc3F)CC2)c2ccccc2c1=O (stereo not given) | – | – | – | – | – | –
COc1ccc([C@@H]2C[C@H]3[C@@H](CN2S(=O)(=O)c2ccccc2)C(=O)C[C@@H](c2ccc(OC)cc2)N3S(=O)(=O)c2ccccc2)cc1 | – | – | – | – | 28 | –
